Screening data as filed in PubChem.
In the library only some 3.3% were active in any assay of this set; here they are far more common.
Vaccinia mCherry: inhibitors of vaccinia virus infection (mCherry reporter signal); hit rate 0.63% among 310,000; Vaccinia virus mCherry reporter infection, fluorescence; Potency, µM (top dose mostly 36.5 µM), hits mostly inhibitors; AID 720579; calls by dose curve; tested in A549 cells; further: nearly all actives have a fitted effect of over 35% in size
HCV inhibitor: inhibitors of hepatitis C virus infection; Huh7.5.1 HCVcc-Cre infection, luciferase reporter, 44 h; Potency, µM (series often up to 41.8 µM), hits mostly inhibitors; hit rate 3.4% among 340,000; AID 651820; active means well fitted inhibition curve with a large enough effect; inconclusive means small, poorly fitted or top-dose-only effect, or another doubt; inactive means no such curve, though single readings can be large or run the other way
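Antiviral activity was scored by luciferase reporter output from cells infected with HCVcc-Cre (~0.5 moi) in presence of compound, 44 h infection period, cells seeded 1,000/well 4 h prior.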
VACV Venus inh: vaccinia inhibition (Venus reporter). Potency, µM (doses to about 36.5 µM), actives largely listed as inhibitors. hit rate 0.46% among 330,000. AID 720580. Vaccinia virus Venus reporter expression, fluorescence; calls by dose curve; tested in A549 cells; further: nearly all actives have a fitted effect of over 30% in size
Numbers stand for hits; – = inactive; ? = inconclusive; · = not tested or not shown; [ ] = remark or other dose.

SMILES	Vaccinia mCherry	HCV inhibitor	VACV Venus inh
Cc1cccc(NC(=O)CCc2c(C)nc3c(c(C)nn3C(C)(C)C)c2C)c1C	?	·	–
C=C1CC(Cn2cc(Br)c(=O)[nH]c2=O)(c2ccc(-c3ccccc3)cc2)OC1=O (stereo not drawn)	2.8µM	?	7.9µM
Cc1cc(/C=N/n2c(COc3ccccc3)nc3ccccc3c2=O)c(O)c([N+](=O)[O-])c1	28µM	?	?
C[n+]1ccc(/C=C/c2cc[n+](C)c3ccccc23)c2ccccc21	?	·	10µM
CCOc1ccc(C2CC(=O)Nc3c2c(=O)nc(SCc2ccccc2C)n3C)cc1OC (stereo not drawn)	–	·	–
CC1CCCC=CC2CC(OC(=O)CN(C)C)CC2C(O)C=CC(=O)O1 (stereo not drawn)	?	0.562µM	?
COc1ccc(CCn2c(SCC(=O)Nc3cc(C)on3)nc3ccccc3c2=O)cc1OC	–	–	–
O=C(NCCCc1nc2ccccc2n1Cc1ccc(Cl)cc1Cl)c1ccco1	–	·	–
O=C(CN1CCN(Cc2ccccc2)CC1)NNC(=O)c1ccccc1	·	–	·
CCN1CCN(c2c(S(=O)(=O)c3ccc(OC)cc3)cnc3cc(OC)c(OC)cc23)CC1	–	·	–
COc1ccc(NC(=O)COc2ccc(N(C)S(=O)(=O)c3ccc(Cl)cc3)cc2)cc1	·	11µM	·
O=C(O)/C=C/c1ccc(O)cc1	–	–	–
CCCCN1C(=O)c2[nH]nc(-c3ccccc3O)c2C1c1ccc(C(C)(C)C)cc1 (stereo not drawn)	–	·	?
COc1ccc(Oc2cc(NN3CCCCC3)c([N+](=O)[O-])cc2[N+](=O)[O-])cc1OC	?	–	?
COc1ccc2occ(C(C)=O)c2c1	–	–	–
O=c1[nH]c(=O)n([C@@H]2O[C@H](CO)[C@@H](O)[C@H]2O)cc1F	1.1µM	·	?
CCOC(=O)c1c(NC(=O)CC)sc2c1CCN(Cc1ccccc1)C2	?	11µM	–
COC(=O)c1cc2c(ccn2-c2ccc(F)cc2)n1Cc1ccc(OC(C)=O)cc1	–	8.9µM	–
CCOC(=O)c1c(NC(=O)CN2CCCCC2)sc(C)c1C	·	–	·
O=S(=O)(c1ccc(F)cc1)c1snnc1-c1ccccc1	?	–	–
CN1CCN(c2ccccc2NC(=O)c2ccc(OCc3ccccc3)cc2)CC1	·	11µM	–
CCOC(=O)c1[nH]c2ccc(F)cc2c1NC(=O)CN1CCN(C/C=C/c2ccccc2)CC1	·	10µM	?
Cc1onc(-c2c(F)cccc2Cl)c1C(=O)Nc1ccc(OC(C)C)cc1	–	·	–
O=C(Nc1cc(S(=O)(=O)Nc2ccc(Cl)cc2)ccc1O)c1ccc(S(=O)(=O)N2CCCCCC2)cc1	?	?	–
COc1ccc(-n2c(SCC(=O)NC3CC3)nc3ccccc3c2=O)cc1OC	·	–	·
SMILES	Vaccinia mCherry	HCV inhibitor	VACV Venus inh
Cn1c(=O)c2c(nc(N3CCOCC3)n2Cc2ccccc2F)n(C)c1=O	–	·	–
Cn1c(C(=O)NCc2cccs2)cc2oc3ccccc3c21	10µM	?	–
O=C(Nc1nc2c(Cl)cccc2s1)C1CC1	·	–	·
CC(OC(=O)CNC(=O)c1ccccc1)C(=O)Nc1ccc(S(=O)(=O)N2CCOCC2)cc1 (stereo not drawn)	–	–	–
COc1ccc2nc(C)cc(C(=O)O)c2c1	·	–	–
Cc1ccc(NC(=O)C2CCCN(S(=O)(=O)c3ccc4c(c3)CCCC(=O)N4)C2)cc1Cl (stereo not drawn)	–	·	–
CN(C)CCNc1ncnc2c1sc1nc(-c3ccccc3)c3c(c12)CCCC3	?	?	10µM
COc1ccc(S(=O)(=O)N2CCCCCC2)cc1NC(=O)CCCOc1ccccc1	·	13µM	·
CCN(CC(=O)Nc1ccc(OC)cc1)CC(=O)Nc1sc2c(c1C(=O)OC)CCCC2	·	7.9µM	·
CCN(CC)S(=O)(=O)c1cc(C(=O)Nc2cc(C)on2)ccc1Cl	–	?	–
COc1ccc(O)c(CN2CCC3(CC2)c2ccccc2[C@@H](NC(=O)c2cccc(F)c2)[C@@H]3OC)c1	–	·	–
COc1ccc(C(=O)CC(=O)c2ccc(OC)cc2)cc1	–	–	–
COC(=O)C1CCCCN1Cc1nc(N(C)C)c2ccccc2n1 (stereo not drawn)	–	·	–
CC1CCN(CC(CS(=O)(=O)c2ccc([N+](=O)[O-])cc2)N2CCC(C)CC2)CC1 (stereo not drawn)	?	5µM	?
CCCNC(=O)c1cn(CC)c2cc(N3CCN(C)CC3)c(F)cc2c1=O	·	–	–
COc1ccc(S(=O)(=O)N2CCOCC2)cc1NC(=O)CN1CCC(Cc2ccccc2)CC1	?	10µM	?
O=c1[nH]cnc2c1ccn2C1OC(CO)C(O)C1O (stereo not drawn)	?	1.1µM	–
COC(=O)c1c(NC(=O)/C=C/C(=O)O)sc(C)c1-c1ccc(C(C)C)cc1	–	–	–
Cc1ccccc1CN1CCc2nnc(C(C)NC(=O)c3cc(F)ccc3F)n2CC1 (stereo not drawn)	–	·	–
COCCNc1nnc(SC(C)C(=O)Nc2c(C)n(C)n(-c3ccccc3)c2=O)s1 (stereo not drawn)	–	–	–
Cc1ccccc1Cn1c(C)c(CNCCCc2ccccc2)c(C(=O)O)c1C	–	·	–
Cc1cc(C(=O)Nc2cccc(-c3nc(CNC(=O)c4sc(C)nc4C)c(C)o3)c2)c(C)o1	–	·	–
CN1CCN(c2ccccc2NC(=O)c2ccc(-c3ccccc3)cc2)CC1	·	?	–
Nc1nc(NCc2ccc(Cl)cc2Cl)c2[nH]cnc2n1	–	·	–
COC(=O)c1cn([C@@H]2C[C@@H](C(=O)Nc3cccc(SC)c3)N(C3CCCCCC3)C2)nn1	–	·	–
SMILES	Vaccinia mCherry	HCV inhibitor	VACV Venus inh
COc1ccc(C(=O)NC(=S)Nc2cccnc2)cc1Cl	–	–	–
CN(c1ccc(C(=O)Nc2ccc(Cl)cn2)cc1)S(=O)(=O)c1ccccc1	·	11µM	·
Cc1ccc(-c2csc3ncnc(NCCN4CCOCC4)c23)cc1	–	?	–
c1ccc(Nc2nc(-c3ccccc3)c(-c3ccccc3)s2)cc1	–	·	–
CCCCOc1ccc(CN2CCCCC2)cc1	–	–	–
CC(OC(=O)c1cccc(Cl)c1)C(=O)NC1CCCCC1C (stereo not drawn)	–	–	–
CC(C)(S)[C@H](N)C(=O)O	–	·	–
CCOc1ccc(CNC(=O)c2ccc3c(c2)sc2nc(-c4ccc(OC)cc4)cn23)cc1	–	·	–
Nc1ncn(C2O[C@H](CO)[C@@H](O)[C@H]2O)c(=O)n1 (stereo partly drawn)	·	–	·
CCOC(=O)c1c(NC(C)=O)sc2c1CCN(Cc1ccccc1)C2	?	?	–
Cc1noc(C)c1S(=O)(=O)Nc1ccc2c(c1)C(=O)N([C@H](C)CO)C[C@H](C)[C@@H](CN(C)C(=O)NC(C)C)O2	–	?	–
Cc1nc2ccccc2c(=O)n1/N=C/c1cn[nH]c1-c1ccccc1	–	?	–
O=C(Nc1nc2ccccc2n1CCN1CCOCC1)c1ccc(COc2ccccc2Br)o1	?	10µM	–
CSc1cc(-c2ccccc2)n(Cc2c(Cl)cccc2Cl)c(=O)c1C#N	·	–	–
COc1ccc(C2C(C#N)=C(N)N(N(C)C)C3=C2C(=O)CC(C)(C)C3)cc1 (stereo not drawn)	·	–	·
Cn1c(=O)c2c(nc(Sc3ncccn3)n2Cc2ccc(Cl)cc2)n(C)c1=O	–	25.1µM	–
CCN(CC)CCSc1nnc2c3cc(C)ccc3n(Cc3ccccc3)c2n1	–[7.34 µM]	13µM	–[7.34 µM]
O=c1[nH]c(=O)n(C2OC(CO)C(O)C2O)cc1F (stereo not drawn)	1µM	?	?
Cc1ccc2sc3ccc(NC(=O)c4ccccc4Cl)cc3c(=O)c2c1	·	8.9µM	·
